Screening data: PubChem, National Center for Advancing Translational Sciences (NCATS)
Tau fluor counter = counter-screen for tau fibril formation inhibitors. tau K18 P301L Alexa594 fluorescence, heparin fibrillization. Potency, µM (titrated, usually from 57.7 µM), inactives show at the highest dose activity change, negative = decrease. hit rate 0.93% among 280,000. AID 1463; note: potency is the fitted concentration of half-maximal effect; nearly all actives have a fitted effect of over 55% in size
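Human tau K18 P301L (15 uM unlabeled, 0.24 uM Alexa 594-labeled) in 100 mM sodium acetate pH 7 with 20 uM heparin, 6 hr at 37 C. ThT 30 uM added, 1 hr ambient; Alexa 594 FP and total fluorescence read at 555/632 nm.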
PNC assembly inh = perinucleolar compartment assembly inhibition; PC3M PTB-GFP, PNC prevalence imaging, 16 h; hits give low values; activity change (PNC), negative = inhibition, % at 10 µM; hit rate 3.1% among 140,000;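 active = readout at or below -70, meaning at least 70% loss of cells showing the perinucleolar compartment, a nuclear body marking cancer cells; inconclusive = readout between -30 and a set limit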;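 note: plate controls were DMSO wells for no effect and camptothecin positive control wells for full effect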
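PC3M cells stably expressing PTB-GFP, 750–1000 cells/well, treated 16 h at 37 °C with compound (23 nl of library stock), in duplicate. After paraformaldehyde fixation and Hoechst stain, imaged at 20x; PNC prevalence scored by image analysis.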
TRb SRC2 PPI = TRbeta-SRC2 interaction inhibition | P10828 | TRbeta-SRC2 peptide binding, fluorescence polarization; receptor liganded with 1 µM T3 | Potency, µM (top dose mostly 106 µM), inactives show at the highest dose activity change, negative = inhibition, most hits filed as inhibitors | hit rate 0.065% among 280,000;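 note: potency is the fitted concentration of half-maximal effect; plate controls were bound peptide for no effect and peptide without receptor for full effect; nearly all actives have a fitted effect of over 50% in size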
Target sequence (P10828 whole entry, looked up): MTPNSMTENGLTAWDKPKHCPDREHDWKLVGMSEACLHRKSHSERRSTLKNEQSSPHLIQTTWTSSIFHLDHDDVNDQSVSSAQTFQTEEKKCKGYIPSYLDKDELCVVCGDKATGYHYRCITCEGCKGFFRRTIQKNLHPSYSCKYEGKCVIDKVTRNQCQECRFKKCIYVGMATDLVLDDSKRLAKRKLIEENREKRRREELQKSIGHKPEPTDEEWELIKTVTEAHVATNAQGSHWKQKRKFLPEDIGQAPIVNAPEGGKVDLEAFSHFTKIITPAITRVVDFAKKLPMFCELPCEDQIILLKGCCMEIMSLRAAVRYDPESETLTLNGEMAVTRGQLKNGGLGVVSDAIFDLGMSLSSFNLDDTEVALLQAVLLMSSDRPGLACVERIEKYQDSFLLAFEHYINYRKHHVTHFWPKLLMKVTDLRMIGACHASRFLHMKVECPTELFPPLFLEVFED
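Assay buffer: 20 mM Tris-HCl, 100 mM NaCl, 10% glycerol, 1 mM EDTA, 0.01% NP-40, 1 mM DTT, 1 uM T3, 5% DMSO; TRb LBD 0.6 uM, Texas Red SRC2 20 nM; FP after 5 hr.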
Tau ThT inhib = tau fibrillization inhibition (ThT binding) | P10636 | recombinant tau K18 P301L (four-repeat tau fragment), heparin-induced fibrillization, ThT fluorescence | Potency, µM (titrated, usually from 57.4 µM), for the others: top-dose activity, negative = inhibition, most hits filed as inhibitors | hit rate 2.1% among 270,000 | AID 1460; note: potency is the fitted concentration of half-maximal effect; nearly all actives have a fitted effect of over 55% in size
Target sequence (P10636 561-689 P618L limits assumed): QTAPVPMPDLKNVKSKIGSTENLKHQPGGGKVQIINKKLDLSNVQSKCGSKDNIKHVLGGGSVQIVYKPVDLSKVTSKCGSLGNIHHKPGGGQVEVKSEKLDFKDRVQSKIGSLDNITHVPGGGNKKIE
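Tau K18 P301L fragment (15 uM unlabeled plus 0.24 uM Alexa 594-labeled) in 100 mM sodium acetate pH 7 with compound, fibrillization induced by 20 uM heparin for 6 hr at 37 C. Thioflavin T (30 uM) added, fluorescence read after 1 hr (ex 450, em 510 nm).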
Tau fibril FP = inhibitors of human tau fibril formation | hit rate 0.39% among 280,000 | K18 P301L tau heparin fibrillization, Alexa594 FP, 6 h | Potency, µM (highest dose often 57.7 µM), without a hit: top-dose activity, negative = inhibition, most hits filed as inhibitors | AID 1468; note: potency is the fitted concentration of half-maximal effect; nearly all actives have a fitted effect of over 55% in size
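Recombinant K18 P301L […], labeled with Alexa 594 at 0.24 uM over 15 uM unlabeled; heparin inducer 20 uM final; 37 C, 6 hr; FP endpoint.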
TR SRC2 fluor cs = alters Texas Red total fluorescence, flagging assay interference; TRb/SRC2 Texas Red total fluorescence interference; Potency, µM (doses to about 106 µM), without a hit: at the highest dose fluorescence change, negative = quenching; hit rate 0.29% among 280,000; active = well fitted curve in either direction with a large enough effect; inconclusive = small, poorly fitted or top-dose-only effect; note: potency is the fitted concentration of half-maximal effect
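Flags fluorescent or light-absorbing compounds by total fluorescence, S + 2P, at 555 nm excitation and 632 nm emission. Mixture: 20 nM Texas Red SRC2 peptide, 0.6 uM human TRb LBD, 1 uM T3, 5% DMSO; compound exposure 5 h at ambient temperature.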
Active calls of the source: *; ? = inconclusive; . = not tested or not shown; [ ] = another dose, or the depositor's remark. This is a sample that favours compounds with a hit; in the whole collection about 4.6% have one here. Unless noted, calls come from the whole dose curve; as a rule, active = well fitted curve in the direction sought with a large enough effect; inconclusive = small, poorly fitted or top-dose-only effect, or another doubt; inactive = no such curve, though single readings can be large; an effect the other way counts as inactive or inconclusive. Unless noted, % is set by controls: 0 for no effect and ±100 for the full control effect.

SMILES | Tau fluor counter | PNC assembly inh | TRb SRC2 PPI | Tau ThT inhib | Tau fibril FP | TR SRC2 fluor cs
CC(=O)Nc1cccc(NC(=O)c2ccc(Br)cc2)c1 | -6% | . | -2% | -10% | -6% | -4%
CCCCCNC1=CC(=O)CC(c2ccccc2)C1 (stereo not given) | -14% | -84* | 1% | -8% | -8% | -5%
CON(c1nc(N(C)C)nc(N(C)C)n1)S(=O)(=O)c1ccccc1Cl | -3% | -100* | -13% | -1% | 7% | 2%
O=C(N/N=C/c1ccc(N2CCOCC2)cc1)c1ccccn1 | -17% | . | 1% | 14µM* | -3% | -2%
Cc1c(Cl)cccc1NC(=O)CSc1nc(=O)n(Cc2ccncc2)c2c1CCC2 | -5% | . | 1% | 1% | -4% | -1%
O=C1C(=Cc2ccc(Br)o2)C(=O)c2ccccc21 | ? | ? | -13% | 6.3µM* | ? | -26%
CCCS(=O)(=O)N1CCN(C(=O)COc2ccccc2)CC1 | -2% | ? | 0% | 3% | -4% | 0%
CCn1c(C)nc2cc(C(=O)NNC(=O)CCC3CCCC3)ccc21 | 0% | 10 | -28% | -1% | -5% | 3%
O=C(N/N=C/C(Cl)=C/c1ccc([N+](=O)[O-])cc1)C(=O)Nc1cccc(C(=O)O)c1 | ? | . | -1% | 3.5µM* | -7% | -5%
CC1CC(=O)c2cnc(NCC3CCCO3)nc2C1 (stereo not given) | 6% | -8 | -6% | 1% | 0% | -1%
COc1ccc(CNC(=O)Nc2ccc([N+](=O)[O-])cc2)cc1 | . | . | 0% | . | . | -1%
COCCn1nnnc1CN1CCC(C)CC1 | -1% | -100* | -3% | 2% | -6% | -6%
CC(=O)NNc1nc(-c2ccccc2)cs1 | ? | . | 0% | 18µM* | ? | -2%
CCCC(=O)C1=C(N2CCCCC2)CC(C)(C)C(C(=O)OC)C1=O (stereo not given) | -9% | . | -6% | -5% | -4% | -1%
CCN(CC)C(=O)CN1C(=O)NC2(CCc3ccccc3C2)C1=O (stereo not given) | -6% | . | -1% | -2% | -12% | -2%
O=C(CSc1ccc(-c2cccnc2)nn1)c1ccc([N+](=O)[O-])cc1 | ? | . | -5% | 14µM* | -5% | -6%
COc1cc(/C=C2/C(=O)NN(c3ccc(Cl)cc3)C2=O)ccc1OC(=O)c1ccco1 | ? | 19 | -3% | 14µM* | 5% | -9%
Nc1ccc(S(N)(=O)=O)cc1 | -8% | . | 5% | -2% | -3% | -1%
O=C(O)COc1ccc(/C=C/c2nc3ccc([N+](=O)[O-])cc3s2)cc1 | -24% | . | 10% | 2µM* | -11% | 0%
CC1(C)Cc2c(sc3nn[nH]c(=O)c23)CO1 | 1% | -85* | 7% | -7% | 5% | -2%
CCOc1ccc(Oc2cc(NC(=O)c3ccco3)cc([N+](=O)[O-])c2)cc1 | ? | 48 | 1% | -9% | -10% | -5%
O=c1[nH]c(CN2CCOCC2)nc2ccccc12 | 2% | . | 1% | 0% | -1% | 1%
CCOC(=O)c1sc(N/N=C/c2ccccc2)nc1C | ? | 28 | 0% | ? | -3% | -1%
CCOC(=O)c1ccc(NC(=O)CN2C(=O)CNC2=O)cc1 | 1% | ? | -9% | -3% | -4% | -3%
O=Cc1ccc(Sc2nnc(-c3ccccc3)o2)c([N+](=O)[O-])c1 | 16µM*[quencher] | -25 | -21% | 18µM* | ? | -4%
SMILES | Tau fluor counter | PNC assembly inh | TRb SRC2 PPI | Tau ThT inhib | Tau fibril FP | TR SRC2 fluor cs
COc1ccc(C2C3=C(CC(C)(C)CC3=O)Nc3c2c(=O)[nH]c(=O)n3Cc2ccccc2)cc1OC (stereo not given) | -2% | -85* | -7% | -10% | 2% | 1%
CC(C)c1ccc(NC(=S)NC2CCN(Cc3ccccc3)CC2)cc1 | -12% | 80 | 1% | 2% | 2% | 8%
CCCCCCCCNC(=O)c1cnsn1 | 6% | -11 | 10% | 2% | 6% | -2%
COc1ccc(N=C2S/C(=C\c3ccc(N4CCOCC4)o3)C(=O)N2CCc2c[nH]c3ccccc23)cc1 | ? | ? | 0% | 14µM* | 6% | -3%
O=C1[C@H]2[C@H]3[C@H](O)[C@H](O)C/C(=N/OC[C@@H](O)COCc4ccco4)[C@H]3CC[C@@H]2C(=O)N1Cc1ccc2c(c1)OCO2 | -3%[11.6 µM] | . | 6%[11.2 µM] | -4%[11.5 µM] | -4%[11.6 µM] | -1%[11.2 µM]
C=CCn1c(SCC(=O)N2CCN(c3ccccc3)CC2)nnc1-c1ccco1 | -10% | ? | -4% | -21% | -2% | -1%
COc1cc(CN(C(=S)NCC(=O)NC2CC2)C2CCCC2)cc(OC)c1OC | -11% | ? | ? | -10% | 1% | 0.089µM*[quencher]
Cc1c(NC(=O)/C(C#N)=C/c2ccc(-c3cccc(Cl)c3)o2)c(=O)n(-c2ccccc2)n1C | -7% | -26 | 6% | 13µM* | 8% | -1%
N#CCCn1nc(-c2ccc(Br)cc2)cc1Nc1ccccc1NC(=O)C(F)(F)F | 20µM*[quencher] | -4 | -8% | ? | 15% | -1%
COc1cccc(CNc2cnc3ccccc3c2)c1O | ? | 3 | -2% | ? | 10% | 0%
Cc1ccc2[nH]cc(C(c3ccccc3)c3ccc(C)s3)c2c1 (stereo not given) | 10µM*[quencher] | . | 0% | -19% | -17% | -1%
CC(C)n1c(=NC(=O)c2ccco2)c(C#N)cc2c(=O)n3ccccc3cc21 | -3% | -82* | 2% | ? | 4% | 1%
COC(=O)c1ccc(C2Nc3cccc4cccc(c34)N2)cc1 | 14µM*[quencher] | . | -2% | 14µM* | ? | -6%
COc1ccc(-c2oc3ncn4nc(-c5ccc(Cl)cc5)nc4c3c2-c2ccc(OC)cc2)cc1 | -5% | . | 9% | 4% | -15% | -3%
CCOc1ccc(S(=O)(=O)Nc2cccc(-c3ccc(N4CCCC4)nn3)c2)cc1 | -28% | . | -7% | -9% | -6% | 20µM*[quencher]
CCOc1cc(CNc2ccc(O)cc2)cc(Cl)c1OCc1ccccc1 | 16µM*[quencher] | . | ? | ? | -8% | ?
CSC1=N/C(=C\c2ccccc2F)C(=O)S1 | -10% | 21 | -11% | -16% | -4% | 0%
COc1ccccc1NC(=O)C(Sc1ccccc1)c1ccccc1 (stereo not given) | -23% | 22 | -2% | -7% | ? | -29%
COc1ccccc1CNC(=O)C(C)n1c(=O)cc(C(F)(F)F)c2c(C)nn(C)c21 (stereo not given) | -8% | . | -11% | 4% | -1% | -3%
Oc1csc(Cc2nc(-c3ccccc3F)cs2)n1 | ? | . | 0% | 14µM* | -4% | -3%
